PfHsp90 set2: inhibits growth of yeast expressing Plasmodium falciparum Hsp90; S. cerevisiae expressing PfHsp90, BacTiter-Glo ATP, 48 h; yeast lacking PDR1 and PDR3 efflux regulators; 0.32% of 310,000 active; inhibition, % at 9.4 µM;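 active means every replicate shows inhibition above about 80%, whatever the replicate mean, limit read from the data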;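 further: 0% = DMSO neutral controls and 100% = 20 µM radicicol positive controls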
TIM10 inh: growth inhibitors of TIM10 yeast strain; inhibition, % at 10 µM; 1.4% of 330,000 active; AID 463195; S. cerevisiae TIM10 strain growth, BacTiter-Glo luminescence, 24 h;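 active means inhibition of 40% or more at the single tested concentration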;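 further: wild-type TIM10 isogenic control strain grown at permissive 25 °C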
B2AR ag: human beta-2 adrenergic receptor agonism by FAP | P07550 | Am2.2-beta2AR cells, FAP receptor internalization, flow cytometry | response, % (no concentration beside the values) | 0.43% of 340,000 active | AID 504454;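 active means response above a set limit, near 3 SD of response in nonfluorescent compounds, cut at about 42% in these data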
Target sequence (P07550 whole entry, looked up): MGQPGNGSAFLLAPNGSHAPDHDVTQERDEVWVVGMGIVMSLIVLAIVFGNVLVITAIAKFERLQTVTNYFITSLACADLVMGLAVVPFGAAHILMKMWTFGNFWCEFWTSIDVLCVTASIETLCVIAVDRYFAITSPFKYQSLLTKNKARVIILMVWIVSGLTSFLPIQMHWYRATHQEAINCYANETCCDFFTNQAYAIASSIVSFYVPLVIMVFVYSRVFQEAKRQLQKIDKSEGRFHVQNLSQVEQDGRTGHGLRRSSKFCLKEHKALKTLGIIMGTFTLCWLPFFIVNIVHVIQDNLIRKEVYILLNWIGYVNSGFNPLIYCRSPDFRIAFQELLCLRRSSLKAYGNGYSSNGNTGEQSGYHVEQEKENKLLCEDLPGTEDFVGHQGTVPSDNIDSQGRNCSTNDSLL
tim23-1 inh: growth inhibitors of tim23-1 mutant yeast; S. cerevisiae tim23-1 growth, BacTiter-Glo luminescence, 24 h; inhibition, % at 20 µM; 1.3% of 330,000 active;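 active means growth inhibition of the mutant yeast at or above 50%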;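 further: temperature-sensitive mutant grown at 25 °C; plate controls were DMSO-treated mutant yeast for no effect and medium wells lacking yeast for full effect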
tim10-1 inh: tim10-1 yeast growth inhibition; S. cerevisiae tim10-1 ts strain growth, BacTiter-Glo, 24 h; inhibition, % at 20 µM; 2.2% of 330,000 active; AID 463190;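 active means inhibition of at least 40%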;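 further: mutant grown at 25 °C; 0% = DMSO wells with yeast and 100% = wells holding no yeast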
tim10-1 conf: confirmation of tim10-1 mutant yeast growth inhibitors. AID 463213. S. cerevisiae tim10-1 ts strain growth, BacTiter-Glo, 24 h. inhibition, % at 20 µM. 56% of 7,400 active. shares compounds with tim10-1 inh;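 active means inhibition of yeast growth at or above a set limit in either of two repeat tests at 20 µM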;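 further: tim10-1 mutant grown at permissive 25 °C to find synthetic lethal compounds; 0% = DMSO yeast wells and 100% = medium wells without yeast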
tim10 confirm: confirmation of TIM10 yeast growth inhibitors; inhibition, % at 10 µM; shares compounds with TIM10 inh; 63% of 4,600 active; S. cerevisiae tim10 strain growth, BacTiter-Glo luminescence, 24 h;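 active means inhibition of yeast growth at or above a set limit in either of two replicates at 10 µM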;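 further: this counterscreen used the strain with wild-type TIM10; 0% = yeast with DMSO and 100% = medium wells lacking yeast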
tim23-1 conf: confirmation of tim23-1 mutant yeast growth inhibitors; S. cerevisiae tim23-1 growth, BacTiter-Glo luminescence, 24 h; AID 463218; 83% of 4,400 active; shares compounds with tim23-1 inh; inhibition, % at 20 µM;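 active means inhibition above about 39% in either of two replicate wells at 20 µM, limit read from the data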;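 further: temperature-sensitive tim23-1 mutant grown at 25 °C; 0% = DMSO wells with yeast and 100% = medium wells without yeast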
Active calls of the source: *; ? = inconclusive; . = no result shown. An excerpt weighted towards active compounds, which were near 3.8% of everything screened.

SMILES	PfHsp90 set2	TIM10 inh	B2AR ag	tim23-1 inh	tim10-1 inh	tim10-1 conf	tim10 confirm	tim23-1 conf
NC(=O)c1ccsc1NC(=O)c1ccc(N2CCCC2=O)cc1	35.1	8.6	6.7	2.2	22.2	.	.	.
O=C(NC(=S)N1CCN(Cc2ccc3c(c2)OCO3)CC1)c1cccc(Br)c1	-22.8	55.9*	5.0	53.6*	51.4*	34.8*	18.0	47.5*
Cc1[nH]n(-c2ccccc2)c(=O)c1C(C[N+](=O)[O-])c1ccc(Cl)cc1 (stereo unspecified)	.	49.2*	11.6	85.9*	58.2*	47.6*	28.2	83.7*
O=C1Nc2ccc(Cl)cc2/C1=C/C1CC=CCC1 (stereo unspecified)	31.5	59.1*	24.3	64.4*	77.6*	87.0*	19.2	65.1*
O=C(NCC1CCCO1)C1CCN(S(=O)(=O)c2ccc(Br)cc2)CC1 (stereo unspecified)	-11.8	0.8	-3.6	8.7	12.1	.	.	.
Cc1nc(-c2ccccc2)cc(-c2ccccc2)n1	-23.1	14.9	-6.0	16.3	16.9	.	.	.
Cc1nc2oc3c(NCC4CCCO4)ncnc3c2c2c1COC(C)(C)C2 (stereo unspecified)	-12.4	24.6	-24.2	18.6	32.5	.	.	.
O=c1c2c(-c3cccs3)csc2ncn1/N=C/c1ccccn1	-22.0	37.3	-5.6	60.9*	56.3*	60.0*	.	62.5*
COC(=O)N/N=C/c1cc(Br)ccc1O	-34.6	7.8	4.4	2.0	23.3	.	.	.
Cc1cc2ncn(-c3ncnc4sc5c(c34)CCCC5)c2cc1C	.	18.8	.	39.8	36.7	.	.	.
N#C/C(=C\c1ccccc1[N+](=O)[O-])C(=O)NC1CCCCC1	-19.4	72.4*	6.0	75.7*	75.0*	84.2*	83.2*	73.3*
[O-][N+](=C(c1ccccc1)c1ccccc1)c1ccccc1	.	.	-1.6	.	.	.	.	.
N#C/C(=C\c1ccco1)Sc1nc2ccccc2s1	21.0	56.2*	-1.4	58.1*	50.4*	58.2*	44.4*	50.8*
Nc1c(Cl)cc2c(c1Oc1ccccc1)C(=O)c1ccccc1C2=O	-4.8	53.6*	-2.4	65.7*	52.4*	20.2	48.0*	66.8*
Cc1ccccc1OCCCN1C(=O)C(=O)c2cccc(C)c21	-0.5	26.0	10.5	74.4*	54.4*	38.9*	.	26.8
COc1ccc(C(=S)N2CCOCC2)cc1OC(=O)c1ccc([N+](=O)[O-])cc1[N+](=O)[O-]	1.8	71.0*	-1.1	58.5*	60.3*	74.2*	68.2*	68.3*
CCOC(=O)C1=CN(Cc2ccco2)S(=O)(=O)NC1c1ccc(C(F)(F)F)cc1 (stereo unspecified)	-2.4	1.8	-3.8	39.8	19.1	.	.	.
O=C1CC2(CCN(C(=O)c3ccc(F)cc3)CC2)Oc2ccccc21	3.5	10.0	1.1	4.8	-12.6	.	.	.
Cc1oc(-c2nc3ccccc3n2C)cc1C(=O)c1ccccc1	43.4	53.2*	34.0	55.8*	47.8*	32.7*	-28.6	72.7*
CCOC(=O)Cc1csc(NC(=O)c2ccc(C)c(S(=O)(=O)N3CCOCC3)c2)n1	.	11.8	24.2	28.0	11.2	.	.	.
CC(=O)c1cccc(NC(=O)NC(C)c2ccc3c(c2)OCO3)c1 (stereo unspecified)	24.7	4.8	5.9	6.5	-5.2	.	.	.
NNC(=O)COc1ccc(-c2nccc(-c3ccc(F)cc3)n2)cc1	13.6	13.3	16.5	54.5*	49.2*	29.6	.	40.7*
CCOC(=O)c1c2c(c(=S)n(-c3ccccc3)c1N)CCC2	-0.2	-0.4	2.4	58.2*	54.0*	37.0*	.	66.8*
CC1=NN(c2ccccc2)C(=O)/C1=C\c1ccc(Br)s1	20.2	39.0	17.0	56.7*	42.0*	39.2*	.	66.7*
Cc1c(C(=O)Nc2nc(-c3ccccn3)cs2)oc2ccccc12	?	2.6	22.9	42.0	21.5	.	.	.
SMILES	PfHsp90 set2	TIM10 inh	B2AR ag	tim23-1 inh	tim10-1 inh	tim10-1 conf	tim10 confirm	tim23-1 conf
O=[N+]([O-])c1cccn2cc(-c3ccc(Br)cc3)nc12	.	17.4	-7.5	22.2	16.7	.	.	.
O=C(Nc1ccc(N2CCN(C(=O)c3ccccc3)CC2)cc1)c1cc2ccccc2o1	-13.1	11.3	19.6	6.4	-9.0	.	.	.
C=CCNC(=O)/C(C#N)=C\c1cc(Cl)c(OCC)c(OC)c1	-22.5	66.7*	24.1	82.4*	79.4*	79.1*	73.3*	84.3*
S=c1[nH]nc(C2CCCCC2)n1/N=C/c1ccc(Br)cc1	-10.5	23.5	-5.2	10.7	33.3	.	.	.
O=C(NC1=NCCS1)C1CCN(S(=O)(=O)c2ccccc2C(F)(F)F)CC1	8.3	1.2	0.6	20.3	9.8	.	.	.
COc1ccccc1C1CCN(c2ccc(CO)cc2[N+](=O)[O-])CC1	-6.1	42.1*	-0.2	64.0*	63.7*	60.9*	36.5*	73.4*
CCCn1c(N)c(N(CCOC)C(=O)c2ccc(S(=O)(=O)N3CCOCC3)cc2)c(=O)[nH]c1=O	13.6	.	3.8	.	.	.	.	.
O=C(Nc1cc(C(F)(F)F)ccc1-n1cncn1)c1ccc([N+](=O)[O-])o1	-35.8	47.3*	16.7	53.9*	73.2*	64.5*	57.4*	-15.6
CCOc1ccccc1N1CCN(C(=O)Nc2ccc(Cl)c(Cl)c2)CC1	.	37.2	.	58.1*	48.4*	37.2*	.	50.5*
CCN(Cc1nc2cc(Cl)ccc2c(=O)[nH]1)C(=O)CN1C(=O)NC2(CCCCC2C)C1=O (stereo unspecified)	-5.2	13.3	-0.6	7.3	-7.0	.	.	.
Cc1c(C(=O)N2CCN(c3ccccc3F)CC2)sc2nc(-c3ccccc3)cn12	8.8	54.0*	0.4	53.5*	54.3*	53.5*	51.0*	75.3*
Cc1[nH]n(-c2ccccc2)c(=O)c1C(C[N+](=O)[O-])c1ccc(F)cc1 (stereo unspecified)	18.2	47.5*	-0.8	83.2*	60.3*	40.7*	12.1	64.0*
COc1cc2c(cc1OC)C(O)C(O)(CO)C(C(=O)O)C2c1cc(OC)c(OC)c(OC)c1 (stereo unspecified)	12.0	.	1.4	.	.	.	.	.
CCOc1ccc(NC(=O)CN(C)C(=O)c2ccccc2CCc2ccccc2)cc1OCC	12.7	9.3	6.0	9.1	2.3	.	.	.
COc1ccccc1OCc1cc(C(=O)N2CCN(C)C(c3ccccc3)C2)no1 (stereo unspecified)	106.9*	28.7	-0.7	54.9*	52.3*	27.5	.	37.0
CC(C)N(C(=O)[C@H]1CC(CC(=O)NCC23CC4CC(CC(C4)C2)C3)C(=O)N2CCc3c([nH]c4ccccc34)[C@]12C)C(C)C (stereo partly specified)	-16.3	9.7	-5.3	25.3	25.2	.	.	.
CC(NC(=O)COC(=O)c1ccc(Br)o1)c1ccccc1 (stereo unspecified)	1.0	3.8	5.3	13.0	30.4	.	.	.
N#C/C(=C\c1ccc(F)c(Br)c1)C(=O)NC1CC1	33.9	44.2*	10.0	84.1*	47.8*	45.9*	58.1*	74.0*
CCSc1ncc(/C=N/Nc2ccc(Cl)cc2)n1C	.	-29.2	2.0	70.0*	45.9*	5.5	.	62.8*
O=C(N/N=C/c1cccc(Br)c1)c1ccc(Cn2cc(Br)cn2)o1	-6.1	68.2*	4.1	76.4*	49.3*	60.1*	80.9*	83.0*
